Z-score data for 28 molecules are collected here from PubChem BioAssay.

This experiment in a line: calcein-AM signal in unstimulated myeloma cells – cell-based, calcein-AM fluorescence, 48 h, PK04 Diversity Set, profiling panel (AID 1166).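 Also: cells grown under basal conditions without added stimulus; test concentration not given here.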 The settings on record: RPMI8226 myeloma viability, higher = more signal.
Regarding `CO[C@H]1COC(=O)CC=C[C@H](C)[C@H](OC)COC(=O)[C@@H](C)NC(=O)CC=C[C@@H]1C`, the z-score is 0.222.

With `CCOC(=O)[C@H](Cc1ccccc1)NC(=O)CCC1CC(OC(=O)NCCc2ccc(F)cc2)CC2(CCCC(COC(=O)NCc3cccc(C(F)(F)F)c3)O2)O1` (stereo partly drawn), the z-score is -1.82.

Consider `CCOC(=O)NN=C1C[C@@H](O)[C@@H](O)[C@@H]2[C@@H]3C(=O)N(c4ccc(F)cc4F)C(=O)[C@@H]3CC[C@H]12`, for which the z-score is -0.895.

`C[C@]12CCC3c4ccc(OCC5CO5)cc4CCC3C1CC[C@@H]2O` (stereo partly drawn): the z-score is -1.06.

As to `CCOC(=O)CCN1C(=O)[C@H]2[C@H]3[C@H](O)[C@H](O)CC(=NOCC=C(C)CCC=C(C)C)[C@@H]3CC[C@H]2C1=O`, the z-score is -0.0685.

As for `CCOC(=O)[C@H](Cc1ccccc1)NC(=O)CCC1CC(OC(=O)NCc2cccc3ccccc23)CC2(CCCC(COC(=O)NCCOc3ccccc3)O2)O1` (stereo partly drawn), the z-score was -0.634.

For `CCOC(=O)[C@H](Cc1ccccc1)NC(=O)CCC1CC(OC(=O)NCc2ccc3c(c2)OCO3)CC2(CCCC(COC(=O)NCCc3ccc(Cl)cc3)O2)O1` (stereo partly drawn), the z-score is -0.167.

As for `O=C(NN=C1C[C@@H](O)[C@@H](O)[C@@H]2[C@@H]3C(=O)N(Cc4ccccc4)C(=O)[C@@H]3CC[C@H]12)OCc1ccccc1`, the z-score is -0.256.

With `C[C@@H]1CC[C@H]2C(=O)O[C@@H](CN=[N+]=[N-])CN2[C@H]1c1ccc(Br)cc1`, the z-score is -4.07.

As to `COC(=O)CC=C[C@@H](C)[C@@H](C=NOC[C@@H](O)[C@H]1O[C@@H]2OC(C)(C)O[C@@H]2[C@H]1O)OC`, the z-score is 0.216.

Regarding `CC(CCN1CCCc2nc(C)c(C)cc21)=NO[C@H](C)c1cn([C@@H]2COC[C@H]2O)nn1`, the z-score is -0.0215.

For the molecule `CC(C)(C)N1C(=O)[C@H]2[C@H]3[C@H](O)[C@H](O)CC(=NNC(=O)OCc4ccccc4)[C@@H]3CC[C@H]2C1=O`, the z-score was 0.489.

As for `COc1cccc([C@H]2Oc3ccc(OC)cc3C(=NO[C@@H](C)c3cc(-c4c(C)cc(C)cc4C)no3)[C@@H]2O)c1`, the z-score is -0.845.

As to `O=C1C2=CC[C@H]3C(=O)N(C[C@@H]4CCCO4)C(=O)[C@H]3[C@H]2[C@H](O)[C@@H]2O[C@H]12`, the z-score was -3.32.

As for `CCOC(=O)[C@H](Cc1ccccc1)NC(=O)CCC1CC(OC(=O)NCc2cccc3ccccc23)CC2(CCCC(COC(=O)NCCc3ccc(Cl)cc3)O2)O1` (stereo partly drawn), the z-score was 0.859.

`COC(=O)[C@H](C)NC(=O)CCC1CC(OC(=O)NCc2cccc3ccccc23)CC2(CCCC(COC(=O)NCc3cccc(C(F)(F)F)c3)O2)O1` (stereo partly drawn): the z-score is -0.0274.

Regarding `COC(=O)[C@H](C)NC(=O)CCC1CC(OC(=O)NCc2cccc3ccccc23)CC2(CCCC(COC(=O)NCCOc3ccccc3)O2)O1` (stereo partly drawn), the z-score was -3.01.

For the molecule `CCOC(=O)CCN1C(=O)[C@H]2[C@H]3[C@H](O)[C@H](O)CC(=O)[C@@H]3CC[C@H]2C1=O`, the z-score was 0.456.

In the case of `C#CCCCON=C1[C@H]2CCn3c(=O)n(Cc4cc5c(cc4Cl)OCO5)c(=O)n3[C@H]2[C@H](O)[C@@H]2O[C@H]12`, the z-score was 0.644.

Take `COC(=O)[C@H](C)NC(=O)CCC1CC(OC(=O)NCCc2ccc(F)cc2)CC2(CCCC(COC(=O)NCCc3ccccc3OC)O2)O1` (stereo partly drawn): the z-score is -0.285.

As for `CCOC(=O)[C@H](Cc1ccccc1)NC(=O)CCC1CC(OC(=O)NCc2ccc3c(c2)OCO3)CC2(CCCC(COC(=O)NCCOc3ccccc3)O2)O1` (stereo partly drawn), the z-score was 0.0039.

For the molecule `CCOC(=O)CCN1C(=O)[C@H]2[C@H]3[C@H](O)[C@H](O)CC(=NNC(=O)OCC)[C@H]3CC[C@H]2C1=O`, the z-score is -3.78.

For the molecule `CCN1C(=O)[C@H]2[C@H]3[C@H](O)[C@H](O)CC(=NOCC[C@@H]4C=C[C@H](OC(C)=O)[C@@H](COC(C)=O)O4)[C@@H]3CC[C@H]2C1=O`, the z-score was -0.727.

With `O=C1C2=CC[C@H]3C(=O)N(c4ccc(F)cc4F)C(=O)[C@H]3[C@H]2[C@H](O)[C@@H]2O[C@H]12`, the z-score was -0.397.

On to `COc1ccc(O[C@H]2C=C[C@@H](c3ccccc3)O[C@@H]2COC(=O)CCC(C)=NOC[C@@H](O)COCc2ccco2)cc1`, for which the z-score is 0.107.

For the molecule `O=C1C[C@@H](O)[C@@H](O)[C@@H]2[C@@H]3C(=O)N(C4CCCCC4)C(=O)[C@@H]3CC[C@@H]12`, the z-score was 0.313.

As to `CC(CCC(=O)OC[C@H]1O[C@H](C#Cc2ccccc2)C=C[C@@H]1Oc1ccc(C)cc1)=NOC[C@@H](C)[C@H](OCc1ccccc1)C(C)C`, the z-score was 0.164.

In the case of `CC(C)CON=C1C[C@@H](O)[C@@H](O)[C@@H]2[C@@H]3C(=O)N([C@@H](C)c4ccccc4)C(=O)[C@@H]3CC[C@@H]12`, the z-score is 0.336.
